Among the data in ChEMBL document CHEMBL3988442, “University of Dundee, Small-Polar-MMV Screening Library” (2021) are Percent Effect values, retold here.

Out of some 65,000 compounds screened, about 65 (0.1%) showed an effect of 50% or more. This excerpt belongs to a sample that is enriched for strong results.

The target in this assay is Tryptophan--tRNA ligase (Mycobacterium tuberculosis (strain ATCC 25618 / H37Rv)) (UniProt P9WFT3). The assay can be described thus: Biochemical assay for Mt-TrpRS. It counts as functional. On the set-up: scale not given: direction of the effect not stated beside the values. As to conditions: 10 µM.
Tryptophan--tRNA ligase (Mycobacterium tuberculosis (strain ATCC 25618 / H37Rv)), sequence (P9WFT3 whole entry): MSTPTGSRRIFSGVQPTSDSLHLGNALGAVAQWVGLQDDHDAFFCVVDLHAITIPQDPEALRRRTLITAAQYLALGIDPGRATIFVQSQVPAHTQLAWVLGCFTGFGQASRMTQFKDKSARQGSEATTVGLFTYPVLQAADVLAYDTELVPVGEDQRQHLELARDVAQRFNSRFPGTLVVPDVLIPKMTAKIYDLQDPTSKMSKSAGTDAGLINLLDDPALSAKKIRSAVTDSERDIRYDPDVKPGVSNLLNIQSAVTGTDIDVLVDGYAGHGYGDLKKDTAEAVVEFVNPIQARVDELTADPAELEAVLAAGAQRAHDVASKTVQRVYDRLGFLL
In the case of `CC(=O)c1cccc(NC(=O)N(CC(F)F)C2CC2)c1`, the Percent Effect came to 4.27%. For `Cc1cc(NC(=O)CN2CCc3cncnc3C2)no1` the value was 69%.

Take `CC(C)c1nc(CN2CCC(c3ccnn3CCO)CC2)no1`: the Percent Effect was 61.5%. Regarding `CN(C)c1ncccc1CNC(=O)N1CCCC1c1ccsc1` (configuration not stated), the Percent Effect was found to be -2.64%. For the compound `CSC1=Nc2c(cnn2-c2cccc(Cl)c2)C2=NCCCN12`, the Percent Effect is 1.3%. For `O=C(CC1CC1)N1CCC2(CC1)CN(Cc1cccnc1)C(=O)CO2` the value was -3.48%. `COC(=O)c1ncccc1N1CCCCC1`: the Percent Effect is 0.136%.

`CC(C)C(NC(=O)C1CCCC1)c1cc(O)nc(-c2cccnc2)n1` (configuration not stated): the Percent Effect turned out to be 65.2%. For `CCNC(=O)N1C[C@@H]2OCC(=O)N(CC3CC3)[C@@H]2C1` the value was -1.91%; for `Cn1cnnc1C1CCN(C(=O)c2cc3c(s2)CCCC3)CC1`, 83.8%; for `CCN1CCCN(c2ccc(-n3ccc(C)n3)nn2)CC1`, 1.17%. Consider `CN(Cc1cccnc1)C[C@H]1OC[C@@H]2CCN(C(=O)C3CC3)C[C@@H]21`, for which the Percent Effect is -1.23%. Turning to `CC(C)c1nc(CN2CCCC(Cn3cncn3)C2)cs1` (configuration not stated), the Percent Effect was 61.3%.

As to `Cc1nnc2n1CCN(Cc1csc(-c3ncccn3)n1)C2`, the Percent Effect worked out at 59%. In the case of `CO[C@@H]1CC[C@H]2[C@H]1OCCN2CCOCc1ccccc1`, the Percent Effect is -7.44%. Consider `c1cnc(N2CC[C@@H]3[C@@H]2CCN3Cc2cccs2)nc1`, for which the Percent Effect was -3.73%. As for `O=C(c1ccc(F)c(F)c1)N1C[C@H]2CNC[C@H]2C1`, the Percent Effect was -6.39%. As to `O=C1CO[C@@H]2CN(S(=O)(=O)c3ccccc3)C[C@H]2N1CC1CC1`, the Percent Effect was 4.3%.

As for `NCCN1C(=O)CC[C@H]2CN(Cc3ccc4occc4c3)CC[C@H]21`, the Percent Effect is 1.29%. In the case of `Cc1cnn(CC2CCCN2Cc2coc(-c3cccc(F)c3)n2)c1` (configuration not stated), the Percent Effect is 4.37%. As for `CCN1CCN(C(=O)c2cc(-c3ccc(C)o3)n[nH]2)[C@H]2CS(=O)(=O)C[C@H]21`, the Percent Effect turned out to be 2.31%. Take `CCc1cnc(N2C[C@H]3C[C@H](C(=O)NC)[C@@H](C2)O3)nc1`: the Percent Effect was found to be -4.37%. Take `CCNC(=O)N(C)C(c1cccc(F)c1)c1ccccn1` (configuration not stated): the Percent Effect is 2.8%. For `NC(=O)N1CCc2cc(C(=O)O)c(-c3ccsc3)nc2CC1`, the Percent Effect is -4.21%.

`Cn1cc(CCN2CCOC(CNc3cccnn3)C2)cn1` (configuration not stated): the Percent Effect worked out at 66%. As for `c1ccc(CN2C[C@H]3CCC[C@@]3(COCC3CC3)C2)nc1`, the Percent Effect is -0.775%. For `CCn1ncc(CN2CCC(c3ncc(Cl)cc3S(C)(=O)=O)CC2)c1C`, the Percent Effect was -1.24%. For `CCn1cnnc1CNC(=O)NC(c1cccs1)C1CCCC1` (configuration not stated) the value was 55.9%; for `Cc1occc1C(=O)N1C[C@@H]2CCCO[C@@H]2[C@H](N(C)Cc2ccco2)C1`, 1.95%.

As for `c1cnc(-c2nc(CN3CCCC(Cn4cncn4)C3)cs2)nc1` (configuration not stated), the Percent Effect was found to be -1.17%. For `Cc1cc(C)n(CC2CCCN2C(=O)c2c(C)noc2C)n1` (configuration not stated), the Percent Effect came to 66.8%.

For `Cc1cnn(CC2CCCN2Cc2nnc(C)o2)c1` (configuration not stated), the Percent Effect was found to be -10.6%.

As for `CN(C)C(=O)CN1C[C@@H]2CC[C@H](C1)N(Cc1c(F)cccc1Cl)C2`, the Percent Effect is 2.26%.

In the case of `CN(C)C(=O)c1cncnc1-c1ccc(CNC(=O)C2CCCO2)cc1` (configuration not stated), the Percent Effect came out at 59.1%. With `COc1ccc2nnc(CCC(=O)NCc3cccn3C)n2n1`, the Percent Effect is 1.87%.

On to `Fc1ccc(-c2nc(CN3CCCC3Cn3cncn3)co2)cc1` (configuration not stated), for which the Percent Effect amounted to 53.9%.

`Cc1cc(C)n(CC2CCCN2C(=O)Cc2c(C)noc2C)n1` (configuration not stated): the Percent Effect is -1.17%. In the case of `CNC(=O)c1nc(CN2CCOC(C(F)(F)F)C2)no1` (configuration not stated), the Percent Effect amounted to 69.6%. Regarding `CC(=O)N1[C@H](CN(C)C)C[C@@H]2CN(C(=O)c3cccn3C)CC[C@@H]21`, the Percent Effect was -8.29%. For `c1ccc(CCN2CCOC(CNc3cccnn3)C2)nc1` (configuration not stated), the Percent Effect is -2.61%.

As to `O=C(COc1cccc(Br)c1)N1CCOCC1c1ncon1` (configuration not stated), the Percent Effect was -4.77%. Take `O=C(NC1CC(F)(F)C1)[C@]12COC[C@H]1CN(Cc1cccnc1)C2`: the Percent Effect is -2.86%. With `COc1ccc(C[C@H]2CN(c3cc(OC)ncn3)CC[C@H]2OC)cc1`, the Percent Effect came to 5.86%.

With `O=C1C[C@H]2[C@@H](CCN2C(=O)c2ccoc2)N1CCN1CCOCC1`, the Percent Effect is 2.55%.

Turning to `Fc1ccccc1CO[C@@H]1C[C@H]2CN(c3ncccn3)CCN2C1`, the Percent Effect is -4.64%.

Consider `CS(=O)(=O)N[C@H]1CN(C(=O)c2cscn2)[C@@H]2CCCO[C@H]12`, for which the Percent Effect came to 1.91%. For the compound `O=C(c1ccnnc1)N1C[C@@H]2C[C@@H](c3nc(C4CC4)cs3)O[C@@H]2C1`, the Percent Effect is 2.42%. For the compound `O=C(c1ccnnc1)N1C[C@H](OCC2CCOCC2)[C@H]2OCCC[C@H]21`, the Percent Effect stood at -0.419%. For the compound `O=C(CC1CC1)N1CCO[C@H]2[C@H](OCCCn3cccn3)CC[C@@H]21`, the Percent Effect was -5.05%.

In the case of `CC(=O)N1CC2(CCN(Cc3ccc(Cl)cc3)CC2)Cc2ccccc21`, the Percent Effect was -5.45%. Turning to `Cc1cccc(CN2CCC[C@@H]3CN(C(=O)c4ccco4)C[C@@H]32)n1`, the Percent Effect is 0.174%. For `Cc1noc(CN(Cc2cccs2)C2CCS(=O)(=O)C2)n1` (configuration not stated), the Percent Effect was -5.5%. Turning to `COc1ccc(CN2C[C@H]3CN(c4cncnc4)C(=O)[C@H]3C2)cc1`, the Percent Effect worked out at 0.241%. On to `O=C(N[C@@H]1CN(C2CCCC2)C[C@@H]2CCCO[C@@H]21)c1cnccn1`, for which the Percent Effect was -1.79%.

As to `c1coc(CN2CC[C@H]3O[C@@H](COCC4CC4)CC[C@H]32)c1`, the Percent Effect is -3.59%. Consider `Cc1ccc(CN(C)C(=O)CN2CCCC(Cn3cncn3)C2)cc1` (configuration not stated), for which the Percent Effect is 11.8%. For the compound `COc1ccccc1C1(C(=O)NCCN2CCOCC2)CCOCC1`, the Percent Effect was -0.235%.
